# Test results published in PubChem BioAssay (NCI).
# About 83,000 compounds went through this panel and 20% of them were active in at least one assay; those are over-represented in the sample as a whole.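 Treatment: one concentration, 48 hours, 96-well format. Scoring: percent growth, with anything below 10 considered active.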 Values without a mark were called inactive. Calls of active or inactive are those of the source. *1 amine or outer side, *2 acyl side, *3 side chain or, on linkers, in order; H or OH if unused. Where a SMILES comes first, the peptide text is derived from it. Bridges are numbered along the chain shown (N, C = ends). Roman numbers before positions name the chains, in order. [ ]: non-standard residue; d: D form. Actinocin(1to9) = Cc1c2oc3c(C)ccc(C(=O)[*:2])c3nc-2c(C(=O)[*:1])c(N)c1=O; NMeV = CN[CH](C(=O)O)C(C)C; Sar = CNCC(=O)O
# How the values were obtained:
# Assay in all cases: NCI-60 one-dose screen, 48 h (100 = growth as untreated, 0 = no growth, -100 = all killed)
# Conditions in all cases: 10 µM unless noted
# T-47D breast = system: T-47D breast
# BT-549 breast = system: BT-549 breast
# MDA-MB-435 melanoma = system: MDA-MB-435 melanoma
# SW-620 colon = system: SW-620 colon
# MCF7 breast = system: MCF7 breast
# HCT-116 colon = system: HCT-116 colon
# KM12 colon = system: KM12 colon
# HCC-2998 colon = system: HCC-2998 colon
SMILES,growth (T-47D breast),growth (BT-549 breast),growth (MDA-MB-435 melanoma),growth (SW-620 colon),growth (MCF7 breast),growth (HCT-116 colon),growth (KM12 colon),growth (HCC-2998 colon)
CCN(CC)CC(O)CNc1ccc(NCC2CO2)c2c1C(=O)c1ccccc1C2=O (configuration not stated),-3.27% (active),-56.9% (active),-62.4% (active),-28.7% (active),-13% (active),-11.2% (active),-69.1% (active),
N=C1C=C(N)C(=O)c2ccccc21,-46.1% (active),-99.1% (active),-75.7% (active),-85% (active),,-98.7% (active),-82.4% (active),-99.5% (active)
CC(C)(C)c1ccc(O)c(-c2ccccc2)c1,109%,131%,124%,98.9%,,102%,104%,103%
COc1cc(OC)c(/C=C/c2c3ccccc3cc[n+]2C)c(OC)c1,13%,,2.01% (active),28.2%,12.9%,18.5%,6.03% (active),21.8%
CCCc1cc(=O)oc2c3c(c4c(c12)OC(C)(C)CC4)OC(C)[C@H](C)[C@@H]3O (some centres not stated),67.9%,108%,112%,84.3%,70%,,97.8%,116%
Cc1nnc(N/N=C/c2ccc([N+](=O)[O-])o2)[nH]c1=O,-6.92% (active),,12%,18.7%,3.92% (active),9.54% (active),14.2%,22.2%
CC(CSc1n[nH]c(=S)s1)c1ccccc1 (configuration not stated),110%,112%,109%,112%,102%,105%,113%,
CCCCCCCCCCCCCCCCCC[S+](C)CC (configuration not stated),16.6%,45.1%,,28.1%,36.3%,27.8%,-31.7% (active),50.2%
O=C(CBr)c1ccc(OC(=O)c2ccccc2)cc1,95.7%,105%,106%,88.4%,92.5%,75.6%,106%,
NCCCN(CCCN)CCCNCc1c2ccccc2c(CNCCCN(CCCN)CCCN)c2ccccc12,80.9%,103%,107%,100%,97.1%,90.6%,97.2%,
O=S(=O)(O)c1cnccn1,78.6%,,105%,112%,98%,86.5%,98.9%,102%
Cc1ccc(N2C(=O)C=CC2=O)cc1,112%,105%,117%,-11.5% (active),,101%,108%,94.3%
COc1cc(/C=C2\SC(=S)N(/C=C/c3nc4ccccc4[nH]c3=O)C2=O)cc(OC)c1OC,52.6%,80.8%,81.9%,91.2%,82.1%,78.8%,90.4%,
"CCC(C)C1NC(=O)C(NC(=O)c2c3nc4c(C(=O)NC5C(=O)NC(C(C)CC)C(=O)N6CCCC6C(=O)N(C)CC(=O)N(C)C(C(C)C)C(=O)OC5C)ccc(C)c4oc-3c(C)c(=O)c2N)C(C)OC(=O)C(C(C)C)N(C)C(=O)CN(C)C(=O)C2CCCN2C1=O (configuration not stated) (I: TIP[Sar][NMeV] / II: TIP[Sar][NMeV]; ester I:1-I:C, II:1-II:C; linker I:N-II:N via Actinocin(1to9); configuration not given here)",-8.27% (active),-41.6% (active),-91.1% (active),-20.8% (active),-26.2% (active),0.361% (active),-25.6% (active),
CCCOC(=O)c1nc(N(CC2CCCCC2)C(=O)NC)sc1/N=C/c1ccccc1,15.2%,18.9%,-46.9% (active),,3.21% (active),-25.6% (active),7.21% (active),-78.7% (active)
O=C1C=C(Cl)C(=O)c2ccccc21,14.9%,98.3%,112%,98%,81.3%,,99.4%,125%
CC1(C)N=c2cc3c(cc2N1c1ccc(Cl)cc1)=Nc1ccccc1N3c1ccc(Cl)cc1,25.1%,44%,77.9%,53.5%,28.9%,-41.3% (active),77%,
COc1cc(-c2ccc(-[n+]3nc(-c4ccc([N+](=O)[O-])cc4)nn3-c3ccc([N+](=O)[O-])cc3)c(OC)c2)ccc1-[n+]1nc(-c2ccc([N+](=O)[O-])cc2)nn1-c1ccc([N+](=O)[O-])cc1,-34.2% (active),,-58.4% (active),2.63% (active),-65% (active),6.85% (active),25.4%,29.8%
S=C(S)OCN1CCOCC1,88.1%,100%,88.4%,74.8%,,98.8%,,97.4%
CCCCCCCCCCCCCCCc1ccc(C(=O)C[n+]2ccccc2)cc1,-25.1% (active),,-78.1% (active),-79.1% (active),-88.6% (active),-97.7% (active),-97.7% (active),-83.4% (active)
C[C@@]1(CO)[C@H](O)CC[C@@]2(C)[C@H]1CC[C@H]1C[C@@H]3C[C@@]12CC[C@@]3(O)COC(=O)CN,61.8%,46.3%,55.1%,50.9%,36.9%,33.3%,61.8%,
Oc1c(Cl)cc(Cl)cc1C(c1cc(Cl)cc(Cl)c1O)C(Cl)(Cl)Cl,1.95% (active),7.91% (active),,9.94% (active),4.85% (active),0.34% (active),-0.332% (active),
CN1CCC(c2ccccc2)(c2ccccc2)C(=O)C1,13.7%,115%,98.9%,,27.7%,64.8%,92.2%,82.1%
O=C1C=CC(O)=CC1=P(c1ccccc1)(c1ccccc1)c1ccccc1,96.3%,,103%,98.2%,91.7%,88%,99.7%,-29.4% (active)

SMILES,growth (T-47D breast),growth (BT-549 breast),growth (MDA-MB-435 melanoma),growth (SW-620 colon),growth (MCF7 breast),growth (HCT-116 colon),growth (KM12 colon),growth (HCC-2998 colon)
CC(C)N=C(N)/N=C(\N)Nc1ccc2ccc3ccccc3c2c1,-67.8% (active),-55.3% (active),-93.7% (active),,-90.5% (active),3.26% (active),-82.2% (active),-90.9% (active)
O=C(c1ccccc1)N(CCCl)C(=O)N(CCCl)C(=O)c1ccccc1,86%,100%,102%,110%,101%,90%,102%,
CC(C)=C1C=C2CC[C@@H]3[C@](C)(CCC[C@@]3(C)C(=O)O)[C@H]2CC1,97.6%,126%,101%,102%,95.9%,107%,101%,
O=[N+]([O-])c1ccc([I+]c2ccccc2)cc1,-20% (active),,20.8%,19.5%,-29% (active),-31.4% (active),-75.7% (active),46.1%
CC(=O)c1ccc2c(c1)CCc1ccccc1-2,97.8%,,100%,102%,90.2%,96.6%,109%,109%
O=C1C=Cc2ccccc2/C1=C/c1nc(-c2ccccc2)oc1O,65.5%,,97.5%,97.4%,39.6%,81.5%,92.1%,129%
CC1(C)OC2C(COC(c3ccccc3)(c3ccccc3)c3ccccc3)OC(c3c[nH]c4c(N)ncnc34)C2O1 (configuration not stated),43.2%,77.5%,62.4%,63.9%,35%,46.7%,50.3%,
COC(=O)c1nc(=S)[nH]c(C(=O)OC)c1C(=O)c1ccc(Cl)c(Cl)c1,100%,129%,106%,106%,97.4%,106%,112%,
O=C(CCl)N(c1ccccc1)c1ccccc1,110%,,98%,108%,102%,111%,106%,119%
Cc1nc([N+](=O)[O-])c(Sc2nncc(-c3ccccc3)n2)n1C,15.3%,,76.3%,77.1%,43.8%,53.2%,104%,98.3%
CCc1cccc(CC)c1N1C(=O)C=CC1=O,102%,,111%,108%,110%,88.5%,110%,117%
Oc1ccc2ccccc2c1N=Nc1nccs1,15.5%,,35.3%,24.7%,17.1%,-20.8% (active),25%,-5.47% (active)
CCCCC(C=O)(C=C=C(C)C)CC (configuration not stated),111%,,99.1%,106%,90.9%,106%,109%,109%
O=C(Nc1cccc(C(F)(F)F)c1)Oc1ccc(Cl)c2cccnc12,22%,,28%,12.8%,61.1%,0.974% (active),25.4%,92.7%
Oc1ccc(Br)cc1Sc1cc(Br)ccc1O,17.7%,,56.7%,64.1%,59.2%,34.3%,92.9%,91.7%
O=C(NOC(=O)c1ccccc1)c1ccccc1,101%,,96.4%,93.8%,107%,95.7%,101%,112%
CCN(CC)CCNc1ccc([N+](=O)[O-])c2sc3ccccc3c(=O)c12,45.5%,,18.4%,-5.78% (active),8.95% (active),17.9%,22.9%,36.6%
CC12CCC(O)CC1=CCC1C2CCC2(C)C3=NN=CC3CC12 (configuration not stated),110%,,53%,103%,107%,108%,94.3%,107%
Cn1ccc(=Nc2ccc(NC(=O)c3ccc(N=c4ccn(C)c5ccc([N+](=O)[O-])cc45)cc3)cc2)cc1,54.9%,,83.4%,70.8%,55.6%,32.6%,57.8%,
N#CCc1cccc2ccccc12,105%,,119%,105%,87.4%,106%,110%,109%
C/C(=N\NC(=S)N1CC2CCC(CC2)C1)c1ccccn1,17.4%,,11.5%,14.3%,13.3%,7.24% (active),9.58% (active),29.3%
OC(c1cc(-c2ccc(Cl)cc2)nc2c(Cl)cccc12)C1CCCCN1 (configuration not stated),-82.9% (active),,-78.8% (active),-86.2% (active),-88.7% (active),-28.8% (active),-89% (active),
C/C=C/c1cc2c(c(=O)o1)C(=O)[C@@H](O)[C@H](C)O2,20.4%,,65.6%,19.5%,26.1%,14.1%,42.2%,79.5%
OC(c1cc2ccc(C(F)(F)F)cc2c2cc(C(F)(F)F)ccc12)C1CCCCN1 (configuration not stated),-90.5% (active),,-100% (active),-100% (active),-90.8% (active),-86.5% (active),-97.3% (active),-86.7% (active)
